# Measurements as given in PubChem BioAssay (EPA / NIEHS).
# Activity calls are given as the source filed them. The calls were made as follows: active = hit-call score of the fitted dose curve at least 0.9, where 1 is the maximum; inactive = score below 0.9.
# Assay: Tanguay_ZF_120hpf_MO24: Oregon State University Tanguay Lab 24 Hour Post-fertilization zebrafish Assay for Mortality (AID 2284389)
# Experimental: Tanguay_ZF_120hpf is a whole embryo, multiplexed endpoint assay using zebrafish larvae exposed for 120 hours post fertilization on a 96-well plate.Tanguay_ZF_120hpf_MO24 is one of one assay component(s) measured or calculated from the Tanguay_ZF_120hpf assay. It is designed to make measurements of zebrafish development as detected with brightfield microscopy of developing zebrafish embryos.Data from the assay component Tanguay_ZF_120hpf_MO24 was analyzed into 1 assay endpoints. This assay endpoint, Tanguay_ZF_120hpf_MO24, was analyzed in the positive analysis fitting direction relative to DMSO as the negative control and baseline of activity. Using a type of viability reporter, gain-of-signal activity can be used to understand changes in developmentals as they relate to the whole embryo. To generalize the intended target to other relatable targets, this assay endpoint is annotated to the zebrafish development intended target family, where the subfamily is embryonic mortality.
# Zebrafish husbandry: Tropical 5D wild-type adult zebrafish were housed in at an approximate density of 1000 per 100 gallon tank at the Sinnhuber Aquatic Research Laboratory, Oregon State University, Corvallis, OR. Each tank was kept at standard laboratory conditions of 28C on a 14-h light/10-h dark photoperiod in fish water consisting of reverse osmosis water supplemented with a commercially available salt (Instant Ocean). Spawning funnels were placed into the tanks the night prior, and embryos were collected and staged. To increase bioavailability, the chorion was enzymatically removed using pronase (63.6mg/ml, >/= 3.5U/mg, Sigma-Aldrich: P5147) at 4 hours post fertilization (hpf) using a custom automated dechorionator.Chemical exposures: Six hpf dechorionated embryos were placed 1 embryo per well in a 96-well plate prefilled with 90 ul of EM using automated embryo placement systems (AEPS). Ten microliters of each row of dilution plate 2 was added to 2 exposure plates. The final DMSO concentration used was 0.64% (vol/vol). Thirty-two embryos were also exposed to 5uM trimethyltin chloride (positive control). Plates were sealed to prevent evaporation and foil covered to reduce light exposure and kept in a 28C incubator. Embryos were statically exposed until 120 hpf. At 24 hpf, embryos were assessed for photomotor response using a custom photomotor response analysis tool (PRAT) and for developmental toxicity endpoints (MO24: mortality at 24 hpf, DP: developmental progression, SM: spontaneous movement, and NC: notochord distortion). At 120 hpf, locomotor activity was measured using Viewpoint Zebralab and assessed for 13 endpoints. Zebrafish acquisition and analysis program (ZAAP), a custom program designed to inventory, acquire, and manage zebrafish data, was used to collect developmental endpoints as either present or absent (i.e., binary responses were recorded). If mortality occurred for an embryo (at either 24 or 120 hpf), the non-mortality endpoints were not measured.
SMILES,outcome,AC50
O=S(=O)(O)CCC(F)(F)C(F)(F)C(F)(F)C(F)(F)F,inactive,–
COC(F)(C(F)F)C(F)(F)F (configuration not stated),inactive,–
OCC(F)(F)C(F)(F)C(F)(F)C(F)(F)C(F)(F)C(F)(F)C(F)(F)C(F)(F)CO,–,72.8 µM (active)
O=C(O)CCC(F)(F)C(F)(F)C(F)(F)C(F)(F)C(F)(F)C(F)(F)C(F)(F)F,inactive,–
O=S(=O)(O)CCC(F)(F)C(F)(F)C(F)(F)C(F)(F)C(F)(F)C(F)(F)C(F)(F)C(F)(F)F,inactive,–
CCOC(=O)CC(=O)C(F)(F)C(F)(F)F,inactive,–
NC(O)(C(F)(F)F)C(F)(F)F,inactive,–
FC(F)(F)C(F)(F)C(F)(F)C(F)(F)C(F)(F)C(F)(F)CC[Si](Cl)(Cl)Cl,inactive,–
C=CC(=O)OCC(F)(F)C(F)(F)C(F)(F)COC(=O)C=C,–,29.3 µM (active)
O=C(O)C(F)(F)C(F)(F)C(F)(F)C(=O)O,inactive,–
O=C(F)C1(F)C(F)(F)C(F)(F)C(F)(F)C(F)(F)C1(F)F,inactive,–
CNS(=O)(=O)C(F)(F)C(F)(F)C(F)(F)C(F)(F)C(F)(F)C(F)(F)C(F)(F)C(F)(F)F,inactive,–
O=S(=O)(Cl)C(F)(F)C(F)(F)C(F)(F)C(F)(F)C(F)(F)C(F)(F)C(F)(F)C(F)(F)F,inactive,–
NC(=O)C(F)(F)C(F)(F)C(F)(F)F,inactive,–
O=C(O)CCC(F)(F)C(F)(F)C(F)(F)F,inactive,–
OCC(O)CC(F)(F)C(F)(F)C(F)(F)C(F)(F)C(F)(F)C(F)(F)C(F)(F)C(F)(F)F (configuration not stated),inactive,–
OCC(F)(F)C(F)(F)C(F)(F)CO,inactive,–
FC(F)(F)C(F)(F)C(F)(F)CC1CO1 (configuration not stated),inactive,–
C[Si](Cl)(Cl)CCC(F)(F)C(F)(F)C(F)(F)C(F)(F)C(F)(F)C(F)(F)F,inactive,–

SMILES,outcome,AC50
NC(=O)C(F)(F)C(F)(F)C(F)(F)C(F)F,inactive,–
OCC(F)(F)C(F)(F)C(F)(F)C(F)(F)C(F)(F)C(F)(F)CO,inactive,–
C=CC(=O)OCCC(F)(F)C(F)(F)C(F)(F)C(F)(F)F,inactive,–
C=CC(=O)OCC(F)(F)C(F)(F)C(F)(F)C(F)(F)C(F)(F)C(F)(F)C(F)(F)C(F)F,inactive,–
NC(=O)C(F)(F)C(F)(F)C(F)(F)C(F)(F)C(F)(F)C(F)(F)C(F)(F)F,–,52.7 µM (active)
OCCCC(F)(F)C(F)(F)C(F)(F)C(F)(F)C(F)(F)C(F)(F)C(F)(F)C(F)(F)F,inactive,–
O=C(O)C(F)(F)C(F)(F)C(F)(F)OC(F)(C(F)(F)F)C(F)(F)F,inactive,–
O=S(=O)(OCC(F)(F)F)C(F)(F)C(F)(F)C(F)(F)C(F)(F)F,inactive,–
CCN(CCO)S(=O)(=O)C(F)(F)C(F)(F)C(F)(F)C(F)(F)C(F)(F)C(F)(F)C(F)(F)C(F)(F)F,inactive,–
OC(O)C(F)(F)C(F)(F)F,inactive,–
NC(=O)C(F)(F)C(F)(F)C(F)(F)C(F)(F)C(N)=O,inactive,–
OCCCCC(F)(F)C(F)(F)C(F)(F)C(F)(F)F,inactive,–
NS(=O)(=O)C(F)(F)C(F)(F)C(F)(F)C(F)(F)C(F)(F)C(F)(F)F,inactive,–
O=C(O)C(F)(F)C(F)(F)C(F)(F)OC(F)(F)F,inactive,–
OCC(O)CC(F)(F)C(F)(F)C(F)(F)C(F)(F)F (configuration not stated),inactive,–
CO[Si](C)(CCC(F)(F)C(F)(F)C(F)(F)C(F)(F)C(F)(F)C(F)(F)F)OC,inactive,–
CN(C(=O)C(F)(F)C(F)(F)C(F)(F)F)[Si](C)(C)C,inactive,–
FC(F)(F)C(F)(F)C(F)(F)C(F)(F)C(F)(F)C(F)(F)C(F)(F)CCI,inactive,–
